Compounds without any hit were thinned out: in the full panel of roughly 83,000, 20% have a hit.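 How to read the values: 0–100, growth inhibition (40 = 60% inhibited); 0, no net growth; -100 to 0, cell death (-40 = 40% of starting cells died; -100 = all dead).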 Unmarked numbers belong to inactive results. Calls of active or inactive are those of the source. The calls were made as follows: active = growth percent below 10; inactive = the rest.
Experiments:
Test in all cases: NCI-60 one-dose screen, 48 h (100 = growth as untreated, 0 = no growth, -100 = all killed)
Conditions in all cases: 10 µM unless noted
T-47D breast = system: T-47D breast
BT-549 breast = system: BT-549 breast
MDA-MB-435 melanoma = system: MDA-MB-435 melanoma
SW-620 colon = system: SW-620 colon
MCF7 breast = system: MCF7 breast
HCT-116 colon = system: HCT-116 colon
HCC-2998 colon = system: HCC-2998 colon
KM12 colon = system: KM12 colon

| SMILES | growth (T-47D breast) | growth (BT-549 breast) | growth (MDA-MB-435 melanoma) | growth (SW-620 colon) | growth (MCF7 breast) | growth (HCT-116 colon) | growth (HCC-2998 colon) | growth (KM12 colon) |
| --- | --- | --- | --- | --- | --- | --- | --- | --- |
| Clc1ccc(Cn2cc(-c3nc4ccc(Br)nc4n3Cc3ccc(Cl)cc3)c3cccnc32)cc1 | 34.7% | 82.4% | 105% | 103% | 57.7% | 84.1% | 96.7% | 95.9% |
| CCC(c1ccc(OC)cc1)C(CC)c1ccc(O)c(CN2CCCCC2)c1 (stereo not given) | 36.9% | 72.1% | 81.6% | 71.6% | 63% | 38.7% | 6.27% (active) | 79.7% |
| COC(=O)[C@]12CC[C@@H](C)[C@H](C)[C@@H]1C1=CC[C@@H]3[C@@]4(C)C[C@@H](O)[C@H](O)[C@@](C)(CO)C4=CC[C@@]3(C)[C@]1(C)CC2 | -26.5% (active) | -80.2% (active) | -53.1% (active) | -55.5% (active) | -37.1% (active) | -37.5% (active) | -86.5% (active) | -70.8% (active) |
| N#C/C(=C\c1ccc(-c2cccc(C(F)(F)F)c2)o1)c1nc(-c2ccco2)cs1 | -17.6% (active) | 97% | 102% | 104% | 22.4% | 91.7% | 29.5% | 65.5% |
| CCN1CCN(c2nc(C)cc(N(CCCNc3ccnc4cc(Cl)ccc34)Cc3ccco3)n2)CC1 | 68.4% | 54.5% | 4.03% (active) | 39.3% | 32.3% | 42.5% | 88% | 67.9% |
| O=C1OC(c2ccc(Cl)c(Cl)c2)=C/C1=C/c1cccc([N+](=O)[O-])c1 | 96.7% | 111% | 104% | 102% | 101% | 86.5% | 103% | 104% |
| COC(=O)[C@]12CC[C@@H](C)[C@H](C)[C@@H]1C1=CC[C@@H]3[C@@]4(C)C(c5ncon5)=C[C@@](C)(CO)C4=CC[C@@]3(C)[C@]1(C)CC2 | -0.698% (active) | 8.08% (active) | -24% (active) | -34.7% (active) | -63% (active) | -83.1% (active) | -83.3% (active) | -47.6% (active) |
| COc1ccc2c(c1)c(-c1nc(-c3c[nH]c4ncccc34)cs1)cn2CCN | 25.7% | 88.2% | 68.9% | 55.3% | 36.5% | 53.5% | 94.9% | 24.4% |
| CCOC(=O)N1CCN(CCCCOc2ccc(C(C)(C)CC)cc2)CC1 | 79.7% | 82.3% | 105% | 101% | 103% | 70.8% | 107% | 95.6% |
| CC(CNc1nc(Nc2ccc(Cl)c(Cl)c2)nc(C(Cl)(Cl)Cl)n1)N(C)C (stereo not given) | 20.4% | 45.6% | -47.1% (active) | -74.8% (active) | -64.8% (active) | -88.7% (active) | -79.4% (active) | -88.4% (active) |
| Nc1nc2c(c(=O)[nH]1)C(c1ccc3c(c1)OCO3)C=C(C(=O)O)N2 (stereo not given) | 106% | 91.9% | 97.7% | 106% | 92.7% | 99.4% | 104% | 110% |
| COc1ccc2[nH]cc(-c3nc(-c4c[nH]c5ncccc45)cs3)c2c1 | 67.1% | 36.8% | 54% | 19% | 32.5% | 18.1% | 70.4% | 25.3% |
| COc1ccc(OCC(CO)N2CCN(c3ccccc3)CC2)cc1 (stereo not given) | 101% | 97.5% | 108% | 110% | 83.4% | 95.7% | 99.7% | 105% |
| O=C1/C(=C\c2ccco2)SC(=S)N1CCc1ccc(O)cc1 | 67.6% | 87.2% | 93.7% | 109% | 114% | 96.1% | 116% | 85.5% |
| CN(C)CCCC1(c2ccc(F)cc2)OCc2cc(-c3ccc(C(F)(F)F)nc3)ccc21 (stereo not given) | 66.5% | 94.7% | 67.9% | 83.5% | 56.7% | 58.4% | 31.8% | 80.2% |
| COc1ccc(/C=C(\C#N)c2cc3ccccc3n2C(C)=O)cc1 | 78.5% | 82.6% | 9.69% (active) | 59.5% | 53.7% | 81.1% | 81.2% | 57.1% |
| c1ccc2[nH]c(-c3ccc(Nc4nc(N5CCCCC5)nc(N5CCOCC5)n4)cc3)nc2c1 | 23.4% | 23.1% | -27.3% (active) | 5.3% (active) | 3.49% (active) | 9.65% (active) | -1.07% (active) | 14.3% |
| Cn1c(/C(C#N)=C/c2ccc3ccccc3c2)cc2ccccc21 | 73.4% | -16.6% (active) | -14.7% (active) | 26.4% | 14.1% | 8.56% (active) | 16.9% | 15.1% |
| CNC(=O)c1cc(Oc2ccc3nc(NC(=O)Nc4ccc(Cl)cc4)sc3c2)ccn1 | 44% | 102% | 64.1% | 101% | 69.5% | 47.3% | 86.5% | 70% |
| COc1ccc(-c2n[nH]nc2-c2cc3ccccc3s2)cc1O | 43.8% | 24.1% | -32.9% (active) | 26.6% | 19.7% | 18.2% | 29.2% | 22.7% |
| Fc1cccc(-c2[nH]nc3nc(Nc4cccnc4)sc23)c1 | 50.8% | 60.6% | -8.7% (active) | 41.6% | 29.3% | 35% | 70.2% | 22.8% |
| N=c1ccc2nc3c(cc(N)c4ccccc43)oc-2c1 | -80.1% (active) | -13.2% (active) | -86.1% (active) | -79.6% (active) | -62.3% (active) | -96.1% (active) | -96.8% (active) | -94.9% (active) |
| COc1cc(-c2c(C#N)c(-c3cccs3)nc3c2c(-c2ccccc2)nn3-c2ccccc2)ccc1O | 56.8% | 101% | 74.8% | 88% | 76.4% | 56.8% | 99.6% | 78.4% |
| NCCn1cc(-c2nc(-c3c[nH]c4ncccc34)cs2)c2ccccc21 | 22.6% | 98.9% | 98.3% | 96.1% | 60.4% | 94.5% | 93.8% | 73.4% |
| CC(=O)OC[C@]12CC[C@@H](/C(C)=N/O)[C@@H]1[C@H]1CC[C@@H]3[C@@]4(C)CCCNC(C)(C)[C@@H]4CC[C@@]3(C)[C@]1(C)CC2 | 47.7% | 66.2% | 81.8% | 80.3% | 57.4% | 46.5% | 95.2% | 76.4% |
| COc1cc(/C=N/Nc2ncnc3c2c(C)nn3-c2ccc(F)cc2)ccc1O | 79.8% | 90.4% | 95.4% | 131% | 85.3% | 105% | 99.7% | 71.9% |
| O=S(=O)(NCCNc1cc(-c2cn(-c3ccccc3)nc2-c2cccc(O)c2)ccn1)c1ccc(Cl)cc1 | 14.4% | 50.7% | 23.3% | 32.8% | 14.9% | 20.4% | -42.8% (active) | 19.4% |
| Cc1ccc(Nc2c(C(N)=O)cnc3ccc(S(=O)(=O)Nc4cc(C)on4)cc23)cc1 | 92.7% | 105% | 103% | 105% | 93.9% | 94% | 107% | 103% |
| COc1cc2c(cc1OC)C(=O)/C(=C/c1cc(-c3ccc4c(c3)OCO4)n[nH]1)C2 | -4.12% (active) | -47.8% (active) | 17.3% | -84.9% (active) | 0.343% (active) | -61% (active) | 89.3% | -82.3% (active) |
| CN(CSc1ccc(Cl)cc1)c1ccc(CSc2ccc(Cl)cc2)cc1 | 48.6% | 51.4% | 45.8% | 67.5% | 51.8% | 58.1% | 85.3% | 46.1% |

From PubChem BioAssay (NCI)
